# Rows were chosen to be rich in hits. Some 1.6% of all compounds tested hit in one or more screens of this group.
# KCNQ2 pot: potentiators of rat KCNQ2 potassium channel; Potassium voltage-gated channel subfamily KQT member 2 (Rattus norvegicus), O88943; CHO-K1 KCNQ2, FluxOR thallium flux fluorescence; stronger effect = higher value; B-score at 10 µM; hit rate 0.54% among 310,000;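 active = fluorescence ratio B-score at least 3 SD of library B-scores, with initial fluorescence B-score within 3 of them, cut at about 5.3 in these data; same plate scores as AID 2156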;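 also: B-score of peak minus minimum over baseline fluorescence ratio after K+ and Tl+ stimulus; positive B-score means potentiation of KCNQ2 with more thallium influx and brighter signal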
# Target sequence (O88943 whole entry, looked up): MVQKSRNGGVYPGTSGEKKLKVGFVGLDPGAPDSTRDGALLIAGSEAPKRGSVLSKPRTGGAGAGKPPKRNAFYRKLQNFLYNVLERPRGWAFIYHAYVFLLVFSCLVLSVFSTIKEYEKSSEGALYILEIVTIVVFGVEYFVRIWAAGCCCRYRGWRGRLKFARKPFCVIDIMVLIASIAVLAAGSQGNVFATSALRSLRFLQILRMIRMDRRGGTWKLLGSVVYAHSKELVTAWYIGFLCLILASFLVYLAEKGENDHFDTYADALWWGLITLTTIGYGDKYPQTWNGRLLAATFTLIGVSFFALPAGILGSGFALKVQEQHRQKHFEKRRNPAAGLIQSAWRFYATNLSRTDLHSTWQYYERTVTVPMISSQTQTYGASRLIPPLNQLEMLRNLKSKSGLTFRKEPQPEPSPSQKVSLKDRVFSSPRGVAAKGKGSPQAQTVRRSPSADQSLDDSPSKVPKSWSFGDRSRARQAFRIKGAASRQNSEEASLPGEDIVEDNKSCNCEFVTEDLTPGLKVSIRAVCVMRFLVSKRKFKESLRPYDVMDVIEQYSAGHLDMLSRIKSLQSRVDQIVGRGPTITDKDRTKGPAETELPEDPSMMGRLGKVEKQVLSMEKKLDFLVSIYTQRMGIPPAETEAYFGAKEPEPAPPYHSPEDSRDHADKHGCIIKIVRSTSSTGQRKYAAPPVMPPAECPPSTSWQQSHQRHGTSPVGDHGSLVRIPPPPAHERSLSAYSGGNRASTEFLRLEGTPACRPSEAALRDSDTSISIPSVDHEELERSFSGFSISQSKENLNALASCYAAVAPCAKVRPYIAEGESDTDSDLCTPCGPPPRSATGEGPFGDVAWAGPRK
# KCNQ2 block: rat KCNQ2 potassium channel inhibitors, primary screen, cell-based, CHO-K1, FluxOR thallium flux, B-score | Potassium voltage-gated channel subfamily KQT member 2 (Rattus norvegicus), O88943 | 20 min; stronger effect = lower value | B-score at 10 µM | hit rate 1.1% among 310,000 | AID 2156, 2009;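 active = fluorescence ratio B-score at most minus 3 library SDs, with starting brightness B-score within 2 library SDs, cut at about -5.5 in these data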
# Kir21 conf inh: mouse Kir2.1 channel blockers, retest, confirmation, cell-based, FluxOR thallium flux, duplicate | shares compounds with KCNQ2 pot | Kir2.1-expressing cells, FluxOR thallium flux fluorescence; stronger effect = lower value | Tl flux remaining, % of negative control (stronger effect = lower value), % at 10 µM | hit rate 41% among 2,300 | AID 2032, 2009;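 active = Primary-screen hit whose thallium flux fell at least 3 control SD below untreated wells in both duplicates, with normal baseline fluorescence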;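 also: 0% = blank wells without stimulus and 100% = stimulated no-compound controls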
# HEK293 Tl flux: parental HEK293 activity in Kir2.1 inhibitor counter-screen; AID 2105; hit rate 19% among 2,300; parental HEK293 cells, FluxOR thallium flux fluorescence; 0% = unstimulated blank wells; FluxOR signal as % of negative control (100 = no effect), % at 10 µM; shares compounds with KCNQ2 pot;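 active = dye signal at least 3 control SD above or below untreated wells in both duplicates, raw fluorescence within 3, either direction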;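 also: percent is based on the flux ratio of peak minus minimum fluorescence over baseline F0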
# CHO-K1 ctr: nonspecific thallium flux increase in parental CHO-K1, confirmation, counter-screen for KCNQ2 potentiator project, cell-based, FluxOR thallium flux, duplicate; hit rate 43% among 1,200; activity increase over 3SD of controls, % at 10 µM; shares compounds with KCNQ2 pot; parental CHO-K1 cells, FluxOR thallium flux fluorescence; zero = vehicle mean+3SD, 100% = vehicle-minus-blank window;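 active = signal rise of at least 3 SD above the untreated control mean, in both duplicate wells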;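 also: counter screen of KCNQ2 potentiator hits so any rise reflects channel-independent effects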
# KCNQ1 pot spec: human KCNQ1 channel potentiation off-target, confirmation, selectivity assay for KCNQ2 potentiator project, cell-based, CHO, FluxOR thallium flux; hit rate 28% among 1,200; activation over 3SD threshold, % at 10 µM; CHO KCNQ1 stable, FluxOR thallium flux fluorescence; beyond 3SD, as % of vehicle-control signal; AID 2283, 2010; shares compounds with KCNQ2 pot;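 active = fluorescence ratio rise of at least 3 SD of vehicle wells above their mean, in both replicate wells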;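 also: 0% = vehicle mean plus 3 SD and 100% = vehicle minus unstimulated blank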
# KCNQ2 pot confirm: rat KCNQ2 channel potentiators, confirmation, cell-based, CHO, FluxOR thallium flux, duplicate | shares compounds with KCNQ2 pot | CHO-KCNQ2 cells, FluxOR thallium flux fluorescence | potentiation, less the hit threshold, % at 10 µM | hit rate 68% among 1,200;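 active = fluorescence ratio rising 3 SD or more over the vehicle control mean in both replicates, plus primary screen hit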;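 also: peak minus minimum thallium fluorescence divided by baseline after K/Tl stimulus; 0% = vehicle mean plus 3 SD and 100% = vehicle minus unstimulated blank difference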
# Kir2-1 sel: mouse Kir2.1 channel activation off-target, confirmation, selectivity assay for KCNQ2 potentiator project, cell-based, HEK293, FluxOR thallium flux; shares compounds with KCNQ2 pot; HEK293 Kir2.1, FluxOR thallium flux fluorescence; activity over 3SD threshold, % at 10 µM; hit rate 2% among 1,200;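 active = fluorescence ratio rise of at least 3 SD above the vehicle-control mean, seen in both replicates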;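 also: 0% = vehicle mean plus 3 SD and 100% = vehicle minus no-stimulus blank window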
# KCNQ2 W236L MoA: potentiators of retigabine-insensitive KCNQ2 W236L, mechanism study for KCNQ2 potentiator project, cell-based, rat KCNQ2 W236L, CHO, automated patch clamp; current increase over 3SD of negative controls (%), stronger effect = higher value, % at 25 µM; automated patch clamp current; AID 2558, 2010; shares compounds with KCNQ2 pot; hit rate 10% among 940;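 active = current increase at least 3 SD of the untreated controls above them in both duplicate recordings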
# Active calls of the source: *; i = inactive; / = not tested or not shown.
SMILES,KCNQ2 pot,KCNQ2 block,Kir21 conf inh,HEK293 Tl flux,CHO-K1 ctr,KCNQ1 pot spec,KCNQ2 pot confirm,Kir2-1 sel,others
Cc1ccccc1NC(=O)CCNS(=O)(=O)c1cccc2nsnc12,0.46,i,/,/,/,/,/,/,
COc1ccc(-c2cn3nc(SCC(=O)NCC4CCCO4)ccc3n2)cc1 (stereo unspecified),/,i,/,/,/,/,/,/,
CCOc1ccccc1NC(=O)c1nc(S(=O)(=O)Cc2cccc(C)c2)ncc1Cl,0.76,i,/,/,/,/,/,/,
CS(=O)(=O)N(CC(=O)Nc1ccccc1C(=O)N1CCCC1)c1ccccc1Br,1.31,i,/,/,/,/,/,/,
CCCCNCc1cc(Br)c(OCC(=O)NCc2ccccc2)c(OC)c1,/,i,/,/,/,/,/,/,
Cc1onc(-c2ccccc2Cl)c1C(=O)OCC(=O)Nc1ccc2c(c1)OCO2,8.03*,i,i,i,3.4*,0.5*,-14.1,-37.2,KCNQ2 W236L MoA=i
CC1CCCCC12NC(=O)N(CC(=O)NC1CCCc3ccccc31)C2=O (stereo unspecified),/,i,/,/,/,/,/,/,
Cc1cc(C)c(NC(=O)C2CSCCS2)c(C)c1 (stereo unspecified),6.46*,i,i,i,22.7*,15.3*,-3.0,-31.9,KCNQ2 W236L MoA=i
CCN(Cc1ccccc1)S(=O)(=O)c1ccc2c(c1)NC(=O)CS2,2.25,i,73.0%*,i,/,/,/,/,
O=C(CSc1nnnn1-c1ccccc1)NC1CCCc2ccccc21 (stereo unspecified),/,i,/,/,/,/,/,/,
COc1cc(/C=C2/SC(=S)NC2=O)ccc1OS(=O)(=O)c1ccc(C)cc1,39.5*,i,i,i,0.8*,-19.9,-22.8,-49.7,KCNQ2 W236L MoA=i
Cc1ccc2c(c1)c1c3n2CCN(C(=O)CCl)C3CCC1 (stereo unspecified),/,i,i,i,/,/,/,/,
NS(=O)(=O)c1ccc(NCc2ccccc2OCc2ccc(F)cc2)cc1,6.64*,i,i,i,37.7*,-16.2,2.5*,-53.5,KCNQ2 W236L MoA=i
CCn1cc(CCC(=O)NCc2ccccc2OC)c2ccccc21,0.26,i,49.5%*,i,/,/,/,/,
CC(C)c1ccccc1NC(=S)NC1CCCCC1,/,i,/,/,/,/,/,/,
CCn1c(SCC(=O)c2ccccc2)nc2ccccc2c1=O,0.74,i,/,/,/,/,/,/,
COc1ccc(-c2csc(NC(=S)NC(=O)c3cccs3)n2)cc1OC,3.18,i,/,/,/,/,/,/,
COc1ccc(-c2csc(NC(=S)NC(=O)c3cccs3)n2)cc1Br,7.07*,i,i,70.0%*,-5.1,-15.8,-1.9,-35.2,
CCCCCC/C(C)=C1/SC(=S)NC1=O,21.6*,i,i,438.5%*,6.0*,-23.1,104.5*,-3.4,KCNQ2 W236L MoA=71.1%*
O=C(c1cc(COc2ccc3c(c2)CCCC3)on1)N1CCCC1,1.06,i,i,i,/,/,/,/,
CCC(C)[C@H]1COCCS(=O)(=O)N1Cc1ccc(Br)cc1 (stereo partly specified),/,i,/,/,/,/,/,/,
O=C1NC(c2ccccc2)=C(c2nc3ccccc3s2)C(c2ccc(F)cc2)N1 (stereo unspecified),8.72*,i,i,i,74.1*,-1.7,21.2*,-28.1,KCNQ2 W236L MoA=33.9%*
Cc1ccc(NC(=S)NNc2ncc(C(F)(F)F)cc2Cl)cc1,1.86,i,/,/,/,/,/,/,
O=C(CC12CC3CC(CC(C3)C1)C2)NCC(c1ccc(F)cc1)N1CCOCC1 (stereo unspecified),11.2*,i,i,i,-13.3,-14.9,35.5*,-49.3,KCNQ2 W236L MoA=i
